PubChem BioAssay (NCI)
Compounds without any hit were thinned out: in the full panel of roughly 83,000, 20% have a hit.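 Results are percent growth after 48 hours of single-concentration exposure. 100 means growth as in untreated cells, lower positive values show inhibition; negative values down to -100 show cell death.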 The source made the active and inactive calls. The calls were made as follows: active = growth percent below 10; inactive = the rest.

Assays:
Experiment in all cases: NCI-60 one-dose screen, 48 h (100 = growth as untreated, 0 = no growth, -100 = all killed)
Conditions in all cases: 10 µM unless noted
HCT-15 colon = tested on: HCT-15 colon
HT29 colon = tested on: HT29 colon
SNB-75 CNS = tested on: SNB-75 CNS
SNB-19 CNS = tested on: SNB-19 CNS
U251 CNS = tested on: U251 CNS
PC-3 prostate = tested on: PC-3 prostate
SK-MEL-5 melanoma = tested on: SK-MEL-5 melanoma
UACC-62 melanoma = tested on: UACC-62 melanoma
LOX IMVI melanoma = tested on: LOX IMVI melanoma
SK-MEL-28 melanoma = tested on: SK-MEL-28 melanoma
SK-MEL-2 melanoma = tested on: SK-MEL-2 melanoma
EKVX NSCLC = tested on: EKVX NSCLC
SN12C renal = tested on: SN12C renal
UO-31 renal = tested on: UO-31 renal
TK-10 renal = tested on: TK-10 renal
ACHN renal = tested on: ACHN renal
CAKI-1 renal = tested on: CAKI-1 renal
A498 renal = tested on: A498 renal
CCRF-CEM leukemia = tested on: CCRF-CEM leukemia
MOLT-4 leukemia = tested on: MOLT-4 leukemia

Measured: growth

CC(C)c1ccc(COCc2cc(CN3CCCC3)c(O)c3ncccc23)cc1
inactive: HT29 colon 30.5% | SNB-75 CNS 25.9% | SNB-19 CNS 17.3% | PC-3 prostate 11.6% | SK-MEL-28 melanoma 27.3% | EKVX NSCLC 33.4% | SN12C renal 13.4%
active: HCT-15 colon -35.5% | U251 CNS -13.2% | SK-MEL-5 melanoma 4.48% | UACC-62 melanoma -9.84% | LOX IMVI melanoma -33% | SK-MEL-2 melanoma -23.9% | UO-31 renal -10.6% | TK-10 renal 4.79% | ACHN renal 6.16% | CAKI-1 renal 3.91% | A498 renal 0.55% | CCRF-CEM leukemia 1.53% | MOLT-4 leukemia -5.7%

C=C(C)[C@@H]1CC[C@]2(C(=O)NCC#CCN3CCN(C)CC3)CC[C@]3(C)[C@H](CC[C@@H]4[C@@](C)(CCC#N)[C@H](C(=C)C)CC[C@]43C)[C@@H]12
active: HT29 colon -12.7% | UACC-62 melanoma -8.49%
inactive: HCT-15 colon 20% | SNB-75 CNS 64.7% | SNB-19 CNS 78.2% | U251 CNS 45.3% | PC-3 prostate 35.5% | SK-MEL-5 melanoma 64.6% | LOX IMVI melanoma 10.4% | SK-MEL-28 melanoma 78.1% | SK-MEL-2 melanoma 91.8% | EKVX NSCLC 52.1% | SN12C renal 69.2% | UO-31 renal 51.6% | TK-10 renal 80.4% | ACHN renal 70.8% | CAKI-1 renal 57.7% | A498 renal 57.5% | MOLT-4 leukemia 10.9%

O=C1Nc2ccc(Br)cc2/C1=N/c1n[nH]c(=S)s1
inactive: HCT-15 colon 99.1% | HT29 colon 104% | SNB-75 CNS 74.5% | SNB-19 CNS 101% | U251 CNS 96.2% | PC-3 prostate 95% | SK-MEL-5 melanoma 97.6% | UACC-62 melanoma 93.2% | LOX IMVI melanoma 90.3% | SK-MEL-28 melanoma 114% | SK-MEL-2 melanoma 105% | EKVX NSCLC 100% | SN12C renal 96.6% | UO-31 renal 86.4% | TK-10 renal 104% | ACHN renal 96.3% | CAKI-1 renal 74.6% | A498 renal 92.4% | CCRF-CEM leukemia 104% | MOLT-4 leukemia 100%

Oc1c(Cl)cc(Cl)c2ccc(Cn3cc(-c4cc(F)cc(F)c4)nn3)nc12
active: CCRF-CEM leukemia 4.58%
inactive: HCT-15 colon 41.9% | HT29 colon 68.5% | SNB-75 CNS 58.6% | SNB-19 CNS 94.1% | U251 CNS 96.2% | PC-3 prostate 84.8% | SK-MEL-5 melanoma 98.5% | UACC-62 melanoma 74.1% | LOX IMVI melanoma 20.8% | SK-MEL-28 melanoma 61.4% | SK-MEL-2 melanoma 96.3% | EKVX NSCLC 84.7% | SN12C renal 78.7% | UO-31 renal 68.3% | TK-10 renal 102% | ACHN renal 36.5% | CAKI-1 renal 18.1% | A498 renal 99.4% | MOLT-4 leukemia 17.4%

O=C(c1ccccc1)C1C(=O)N2C(=S)N(c3ccccc3)C(=O)C2C1c1ccc(Cl)cc1 (centres undefined)
inactive: HCT-15 colon 105% | HT29 colon 111% | SNB-75 CNS 96.5% | SNB-19 CNS 93.8% | U251 CNS 98.4% | PC-3 prostate 86.7% | SK-MEL-5 melanoma 91.6% | UACC-62 melanoma 88% | LOX IMVI melanoma 90.2% | SK-MEL-28 melanoma 93.8% | SK-MEL-2 melanoma 99.5% | EKVX NSCLC 100% | SN12C renal 91.7% | UO-31 renal 66.8% | TK-10 renal 126% | ACHN renal 91.8% | CAKI-1 renal 82.9% | A498 renal 81.9% | CCRF-CEM leukemia 98% | MOLT-4 leukemia 102%

S=C1CCSC(=S)N1CCCN1C(=S)CCSC1=S
inactive: HCT-15 colon 51.4% | HT29 colon 67.8% | SNB-75 CNS 70% | SNB-19 CNS 89.7% | U251 CNS 83.2% | PC-3 prostate 69.1% | SK-MEL-5 melanoma 91.5% | UACC-62 melanoma 50.4% | LOX IMVI melanoma 38.2% | SK-MEL-28 melanoma 86.6% | SK-MEL-2 melanoma 96.1% | EKVX NSCLC 101% | SN12C renal 75.6% | UO-31 renal 45.1% | TK-10 renal 66% | ACHN renal 44.4% | CAKI-1 renal 58.9% | A498 renal 102% | CCRF-CEM leukemia 16.7% | MOLT-4 leukemia 30.1%

CC1=Nc2cnc(Nc3ccc(OCCN4CCCCC4)cc3)nc2Nc2ccccc21
inactive: HCT-15 colon 27.8% | HT29 colon 50.6% | SNB-19 CNS 87.8% | U251 CNS 76.6% | PC-3 prostate 48.7% | SK-MEL-5 melanoma 69.2% | UACC-62 melanoma 85.7% | LOX IMVI melanoma 47.6% | SK-MEL-28 melanoma 99.3% | SK-MEL-2 melanoma 50.2% | EKVX NSCLC 78.3% | SN12C renal 49.2% | UO-31 renal 11% | TK-10 renal 64.2% | ACHN renal 27.1% | CAKI-1 renal 17.2% | CCRF-CEM leukemia 70.2% | MOLT-4 leukemia 25.4%
active: SNB-75 CNS 9.67% | A498 renal -9.49%

Cc1ccc2c3c(c(=O)[nH]c2c1)C1(C(C#N)=C(N)O3)c2cc(Br)ccc2-c2ccc(Br)cc21
active: HT29 colon -14.7% | SNB-75 CNS -26.8% | SNB-19 CNS -30% | U251 CNS -66.4% | PC-3 prostate -30.2% | LOX IMVI melanoma 2.99% | EKVX NSCLC -32.9% | SN12C renal -32.3% | UO-31 renal -62.3% | TK-10 renal -36.2% | ACHN renal -15.8% | CAKI-1 renal -64.3% | A498 renal -18.8%
inactive: HCT-15 colon 11.4% | SK-MEL-5 melanoma 61.4% | UACC-62 melanoma 40.1% | SK-MEL-28 melanoma 48.7% | SK-MEL-2 melanoma 32.6% | CCRF-CEM leukemia 32.6% | MOLT-4 leukemia 21.3%

CNc1nc(S(=O)c2ccc(C#N)cc2)nc2ccccc12 (centres undefined)
inactive: HCT-15 colon 81% | HT29 colon 81.8% | SNB-75 CNS 60.5% | SNB-19 CNS 90.8% | U251 CNS 83.1% | PC-3 prostate 89.2% | SK-MEL-5 melanoma 83.6% | UACC-62 melanoma 81% | LOX IMVI melanoma 76.5% | SK-MEL-28 melanoma 94.4% | SK-MEL-2 melanoma 105% | EKVX NSCLC 82.2% | SN12C renal 68.9% | UO-31 renal 60.2% | TK-10 renal 109% | ACHN renal 41.8% | CAKI-1 renal 39.9% | A498 renal 86% | CCRF-CEM leukemia 32.2% | MOLT-4 leukemia 68.6%

CCc1ccc(C(=O)/C=C/C23c4ccccc4C(c4ccccc42)C2C(=O)NC(=O)C23)cc1 (centres undefined)
active: HCT-15 colon -10.3% | HT29 colon 1.59% | U251 CNS -25% | UACC-62 melanoma -6.86% | LOX IMVI melanoma -68.7% | SK-MEL-28 melanoma -23.7% | SK-MEL-2 melanoma 3.45% | SN12C renal -7.89% | ACHN renal 0.0344% | A498 renal 5.29% | CCRF-CEM leukemia 0.462% | MOLT-4 leukemia 2.03%
inactive: SNB-75 CNS 26.3% | SNB-19 CNS 12% | PC-3 prostate 13.3% | SK-MEL-5 melanoma 10% | EKVX NSCLC 23.2% | UO-31 renal 22.1% | TK-10 renal 18% | CAKI-1 renal 27.5%

Cc1ccc2c(n1)C(=O)c1[nH]c3ccccc3c1C2=O
inactive: HCT-15 colon 18.8% | HT29 colon 26.6% | SNB-19 CNS 46.9% | U251 CNS 40.9% | PC-3 prostate 35.3% | LOX IMVI melanoma 16.4% | SK-MEL-28 melanoma 78.6% | SK-MEL-2 melanoma 64.2% | EKVX NSCLC 43.7% | SN12C renal 36.5% | UO-31 renal 50.5% | TK-10 renal 115% | ACHN renal 49.2% | CAKI-1 renal 56.4% | A498 renal 69.2% | CCRF-CEM leukemia 55.9% | MOLT-4 leukemia 35.1%
active: SNB-75 CNS -37.8% | SK-MEL-5 melanoma -94% | UACC-62 melanoma -64.2%

Cc1ccc(-c2nn(-c3ccccc3)cc2C=C2C(=O)ON=C2C(C)C)cc1
inactive: HCT-15 colon 63% | HT29 colon 44.5% | SNB-75 CNS 70.3% | SNB-19 CNS 78.4% | U251 CNS 52.4% | PC-3 prostate 63.5% | SK-MEL-5 melanoma 87.1% | UACC-62 melanoma 75.8% | SK-MEL-28 melanoma 88.7% | SK-MEL-2 melanoma 84.5% | EKVX NSCLC 102% | SN12C renal 75.9% | UO-31 renal 72% | TK-10 renal 86.9% | ACHN renal 89.3% | CAKI-1 renal 61.3% | A498 renal 84.9%
active: LOX IMVI melanoma 2% | CCRF-CEM leukemia 1.71% | MOLT-4 leukemia -15.6%

COc1ccc2c(O)c(/C=C3\N=Nc4ncccc43)oc2c1C[C@H]1CCNC[C@H]1F
active: HCT-15 colon 7.66% | HT29 colon 5.05% | SNB-75 CNS -61.2% | U251 CNS -51% | PC-3 prostate -5.49% | SK-MEL-5 melanoma -30.1% | UACC-62 melanoma -15.4% | LOX IMVI melanoma -11% | SK-MEL-28 melanoma 8.22% | SK-MEL-2 melanoma -6.33% | EKVX NSCLC 5.31% | SN12C renal 7.25% | UO-31 renal 4.13% | ACHN renal 4.51% | CAKI-1 renal 6% | A498 renal -41.8% | CCRF-CEM leukemia -3.17% | MOLT-4 leukemia -34.3%
inactive: SNB-19 CNS 10.4% | TK-10 renal 19.8%

Clc1ccc(Sc2cnc(-c3ccccc3)o2)cc1
inactive: HCT-15 colon 103% | HT29 colon 105% | SNB-75 CNS 92.6% | SNB-19 CNS 88.4% | U251 CNS 91.4% | PC-3 prostate 104% | SK-MEL-5 melanoma 97.8% | UACC-62 melanoma 102% | LOX IMVI melanoma 97.3% | SK-MEL-28 melanoma 102% | SK-MEL-2 melanoma 100% | EKVX NSCLC 98.5% | SN12C renal 101% | UO-31 renal 78.4% | TK-10 renal 85.1% | ACHN renal 99.7% | CAKI-1 renal 90.2% | A498 renal 63.5% | CCRF-CEM leukemia 99.2% | MOLT-4 leukemia 100%

COc1ccc2c(O)c(/C=C3\N=Nc4ccccc43)oc2c1C[C@@H]1CCNC[C@H]1F
inactive: HT29 colon 12.3% | SNB-75 CNS 51.1% | SNB-19 CNS 84.1% | U251 CNS 10.1% | PC-3 prostate 68.3% | SK-MEL-5 melanoma 63.9% | UACC-62 melanoma 76% | SK-MEL-2 melanoma 96.9% | EKVX NSCLC 64.5% | SN12C renal 67.7% | UO-31 renal 50.5% | TK-10 renal 84.2% | ACHN renal 61.3% | CAKI-1 renal 64.8% | A498 renal 57.9% | MOLT-4 leukemia 68%
active: HCT-15 colon 6.86% | LOX IMVI melanoma -82.7% | SK-MEL-28 melanoma -70.2% | CCRF-CEM leukemia -16.3%
